Measured values published in PubChem BioAssay (Tox21).
Several values for one entry are separate records, joined by “and”; a condition that tells them apart may be missing. Equal values may be shown once. Results filed as inconclusive are left out. Entries that show only a call come without a potency. More than one record can exist for a structure, and the calls need not agree. Activity calls are given as the source filed them. Unless noted, the call rests on the fitted dose curve.

Experiments:
[1] = Nuclear factor erythroid 2-related factor 2/antioxidant responsive element (Nrf2/ARE) small molecule agonists: qHTS cell viability counter screen in human keratinocytes (AID 1919968; active means well fitted curve in the direction sought with a large enough effect in the repeat runs; an effect the other way counts as inactive or inconclusive; further: nearly all actives have a fitted effect of over 55% in size)
How it was run: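 HaCaT ARE reporter line, 1,500 cells/well; 5 h settle, 37 C/5% CO2; cpd in DMSO pinned; 23 h exposure; CellTiter-Fluor, 1 h; fluorescence.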

[2] = Nuclear factor erythroid 2-related factor 2/antioxidant responsive element (Nrf2/ARE) small molecule agonists: luciferase reporter gene qHTS assay in human keratinocytes (AID 1919969); further: nearly all actives have a fitted effect of over 35% in size; further: potency means the concentration at half of the fitted maximal effect
[3] = biological target: Gonadotropin-releasing hormone receptor (Homo sapiens) (UniProt P30968); assay: Human gonadotropin-releasing hormone receptor (GnRHR) small molecule agonists, calcium flux assay in GnRHR-HEK293 cells (AID 1920063); further: nearly all actives have a fitted effect of over 35% in size
Chain of Gonadotropin-releasing hormone receptor (Homo sapiens) (P30968 whole entry, looked up): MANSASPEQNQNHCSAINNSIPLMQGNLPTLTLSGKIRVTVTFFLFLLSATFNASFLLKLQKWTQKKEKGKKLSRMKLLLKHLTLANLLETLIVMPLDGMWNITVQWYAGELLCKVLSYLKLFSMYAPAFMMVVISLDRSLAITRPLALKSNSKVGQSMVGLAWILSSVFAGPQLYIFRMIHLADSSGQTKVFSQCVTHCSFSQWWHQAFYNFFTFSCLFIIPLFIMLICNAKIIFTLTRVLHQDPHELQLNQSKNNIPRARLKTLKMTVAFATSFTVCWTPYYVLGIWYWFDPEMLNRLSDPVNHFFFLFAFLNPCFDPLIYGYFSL
How it was run: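 GnRHR-HEK293, 1500 cells/well, 18 h 37 C/5% CO2; Ca dye 1 h 37 C; cpd pinned (DMSO), agonist mode; kinetic FL 480/540, 3 min, 1 s reads; 15 conc, n=3.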

[4] = biological target: KiSS-1 receptor (Homo sapiens) (UniProt Q969F8); assay: Human kisspeptin (KISS1R) small molecule agonists, calcium flux assay in KISS1R-HEK293 cells (AID 1920064; active means well fitted curve in the direction sought with a large enough effect in the repeat runs; an effect the other way counts as inactive or inconclusive)
Chain of KiSS-1 receptor (Homo sapiens) (Q969F8 whole entry, looked up): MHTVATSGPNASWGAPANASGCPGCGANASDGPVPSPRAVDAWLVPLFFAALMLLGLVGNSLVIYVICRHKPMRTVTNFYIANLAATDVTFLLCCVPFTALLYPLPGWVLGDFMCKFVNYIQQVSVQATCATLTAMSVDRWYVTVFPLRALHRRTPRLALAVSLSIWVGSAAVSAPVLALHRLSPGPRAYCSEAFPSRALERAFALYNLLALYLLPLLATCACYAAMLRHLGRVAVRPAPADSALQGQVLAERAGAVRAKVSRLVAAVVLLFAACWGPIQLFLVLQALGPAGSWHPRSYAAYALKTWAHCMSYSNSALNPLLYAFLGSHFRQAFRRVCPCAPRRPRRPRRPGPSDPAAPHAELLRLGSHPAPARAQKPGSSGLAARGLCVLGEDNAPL
How it was run: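 Stable human KISS1R HEK293 line; 18 h plating, 37 C/5% CO2; calcium dye 1 h 37 C; compound pin transfer; kinetic fluorescence Ex/Em 480/540, 3 min.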

[5] = G protein-coupled receptor (GPCR) small molecule agonists, calcium flux assay: HEK293 wild type cell line counter screen (AID 1920065)
How it was run: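 Kinetic fluorescence at Ex/Em 480/540, recorded every second over 3 min, served as the read-out after compound addition. Each compound was tested at 15 concentrations in triplicate on cells pre-loaded with calcium dye for 1 h.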

[6] = p53 small molecule agonists, cell-based qHTS assay with human liver microsomes (AID 1963577);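 further: p53 response element beta-lactamase reporter cells with liver microsomes plus NADPH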
How it was run: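 p53RE-bla cells; 5 h settle, 37 C/5% CO2; cpd + HLM 0.5 mg/mL + NADPH 0.5 mg/mL (final); 16 h 37 C; LiveBLAzer 2 h RT dark; fluorescence readout.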

[7] = p53 small molecule agonists, cell-based qHTS assay with rat liver microsomes: qHTS cell viability counter screen (AID 1963580); further: nearly all actives have a fitted effect of over 45% in size
How it was run: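 p53RE-bla HCT-116 cells were exposed 16 h at 37 C to compounds with rat liver microsomes (0.5 mg/mL) and NADPH (0.5 mg/mL). Viability was measured in the same wells as ATP content by CellTiter-Glo luminescence.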

[8] = p53 small molecule agonists, cell-based qHTS assay: qHTS cell viability counter screen (AID 1963581); further: nearly all actives have a fitted effect of over 45% in size
How it was run: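 HCT-116 p53RE-bla cells, 4,000/well, plated 5 h before compound pin transfer; 16 h at 37 C; bla substrate 2 h RT; then CellTiter-Glo, 30 min RT, luminescence.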

[9] = biological target: 5-hydroxytryptamine receptor 2A (Homo sapiens) (UniProt P28223); assay: 5-hydroxytryptamine receptor 2A (HTR2A) small molecule antagonists, cell-based qHTS assay (AID 1963586); further: nearly all actives have a fitted effect of over 45% in size
Chain of 5-hydroxytryptamine receptor 2A (Homo sapiens) (P28223 whole entry, looked up): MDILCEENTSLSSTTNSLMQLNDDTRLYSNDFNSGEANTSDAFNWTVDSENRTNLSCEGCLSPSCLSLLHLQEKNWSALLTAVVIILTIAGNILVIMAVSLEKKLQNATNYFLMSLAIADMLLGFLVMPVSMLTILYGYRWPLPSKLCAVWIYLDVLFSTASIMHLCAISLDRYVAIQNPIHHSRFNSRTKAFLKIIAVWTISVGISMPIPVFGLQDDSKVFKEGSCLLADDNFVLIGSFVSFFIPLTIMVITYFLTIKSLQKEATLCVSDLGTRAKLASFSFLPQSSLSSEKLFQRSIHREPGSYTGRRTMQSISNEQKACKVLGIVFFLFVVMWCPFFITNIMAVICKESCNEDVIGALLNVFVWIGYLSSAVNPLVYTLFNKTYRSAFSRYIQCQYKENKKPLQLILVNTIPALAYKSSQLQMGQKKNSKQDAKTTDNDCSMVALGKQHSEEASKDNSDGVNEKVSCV
How it was run: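 Antagonist-mode intracellular calcium assay: DOI (4 nM) added after 5 min compound pre-incubation at room temperature to dye-loaded HTR2A-CHO cells. Fluorescence followed for 3 min, sampled every second.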

[10] = biological target: 5-hydroxytryptamine receptor 2A (Homo sapiens) (UniProt P28223); assay: 5-hydroxytryptamine receptor 2A (HTR2A) small molecule agonists, cell-based qHTS assay (AID 1963587); further: nearly all actives have a fitted effect of over 30% in size
How it was run: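 CHO cells stably expressing human HTR2A, plated 18 h, loaded with calcium dye 1 h at 37 C. Agonist mode: compounds added and intracellular calcium fluorescence recorded kinetically for 2 min at 1 sec intervals.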

[11] = biological target: Muscarinic acetylcholine receptor M1 (Homo sapiens) (UniProt P11229); assay: Cholinergic receptor muscarinic 1 (CHRM1) small molecule antagonists, cell-based qHTS assay (AID 1963588); further: nearly all actives have a fitted effect of over 40% in size
Chain of Muscarinic acetylcholine receptor M1 (Homo sapiens) (P11229 whole entry, looked up): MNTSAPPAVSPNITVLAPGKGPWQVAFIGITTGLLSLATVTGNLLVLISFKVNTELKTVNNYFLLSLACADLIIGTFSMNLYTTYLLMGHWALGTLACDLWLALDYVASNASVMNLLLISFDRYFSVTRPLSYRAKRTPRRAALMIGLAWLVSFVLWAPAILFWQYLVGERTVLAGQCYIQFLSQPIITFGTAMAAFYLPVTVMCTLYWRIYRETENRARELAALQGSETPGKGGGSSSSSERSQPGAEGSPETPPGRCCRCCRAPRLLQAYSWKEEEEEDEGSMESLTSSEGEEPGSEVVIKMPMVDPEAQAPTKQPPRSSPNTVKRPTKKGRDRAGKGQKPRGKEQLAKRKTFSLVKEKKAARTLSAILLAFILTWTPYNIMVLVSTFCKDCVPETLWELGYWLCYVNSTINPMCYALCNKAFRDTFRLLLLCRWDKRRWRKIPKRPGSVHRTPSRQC
How it was run: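 CHRM1-CHO calcium-flux assay, antagonist mode. Cells were seeded 18 h, dye-loaded 1 h at 37 C and given compound for 5 min at RT, then acetylcholine was added at 50nM. FDSS fluorescence was read 3 min; 15 concentrations, three runs.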

[12] = cAMP Responsive Elements (CRE) small molecule agonists, cell-based qHTS assay (AID 1963590)
How it was run: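 HEK 293T CRE-bla, 2,000 cells/well, 18 h preincubation 37 C/5% CO2; cpds (DMSO) pinned, 3 h; LiveBLAzer B/G FRET substrate, 2 h RT.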

[13] = biological target: Beta-2 adrenergic receptor (Homo sapiens) (UniProt P07550); assay: Adrenergic beta2 receptor (ADRB2) small molecule antagonists, cell-based qHTS assay (AID 1963592); further: series mostly up to about 92 µM; nearly all actives have a fitted effect of over 50% in size
Chain of Beta-2 adrenergic receptor (Homo sapiens) (P07550 whole entry, looked up): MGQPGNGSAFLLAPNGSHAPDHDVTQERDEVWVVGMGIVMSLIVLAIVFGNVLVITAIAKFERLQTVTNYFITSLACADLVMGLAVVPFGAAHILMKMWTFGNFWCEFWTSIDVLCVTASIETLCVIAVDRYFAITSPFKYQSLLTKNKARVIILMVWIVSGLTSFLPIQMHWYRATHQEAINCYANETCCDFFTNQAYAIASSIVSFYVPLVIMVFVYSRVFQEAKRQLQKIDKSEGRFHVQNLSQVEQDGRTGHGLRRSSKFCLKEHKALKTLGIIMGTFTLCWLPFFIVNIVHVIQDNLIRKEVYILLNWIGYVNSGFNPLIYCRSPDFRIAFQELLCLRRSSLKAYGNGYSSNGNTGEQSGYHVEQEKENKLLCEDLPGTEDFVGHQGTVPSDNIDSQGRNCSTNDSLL
How it was run: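 Cells (CHO, stable ADRB2 overexpression) incubated 18-20hr at 37C; compounds added from DMSO; agonist mix (1nM isoproterenol, 100uM IBMX, 25uM Ro-20-1724) added; 0.5hr RT; d2-cAMP and anti-cAMP-cryptate added; 1hr RT; 665/615 nm read.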

[14] = biological target: Beta-2 adrenergic receptor (Homo sapiens) (UniProt P07550); assay: Adrenergic beta2 receptor (ADRB2) small molecule agonists, cell-based qHTS assay (AID 1963593);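 further: CHO cells stably overexpressing human ADRB2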
How it was run: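 CHO cells stably over-expressing ADRB2 were plated overnight at 37C, then dosed with compounds plus a stimulation mix containing 100uM IBMX and 25uM Ro-20-1724 for 0.5hr at room temperature. cAMP was measured by HTRF competition, 1hr.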

[15] = biological target: D(2) dopamine receptor (Homo sapiens) (UniProt P14416); assay: Dopamine D2 receptor (DRD2) small molecule antagonists, cell-based qHTS assay (AID 1963595; active means well fitted inhibition curve with a large enough effect in the signal ratio in the repeat runs, with a control signal flat; the % refers to the signal ratio)
Chain of D(2) dopamine receptor (Homo sapiens) (P14416 whole entry, looked up): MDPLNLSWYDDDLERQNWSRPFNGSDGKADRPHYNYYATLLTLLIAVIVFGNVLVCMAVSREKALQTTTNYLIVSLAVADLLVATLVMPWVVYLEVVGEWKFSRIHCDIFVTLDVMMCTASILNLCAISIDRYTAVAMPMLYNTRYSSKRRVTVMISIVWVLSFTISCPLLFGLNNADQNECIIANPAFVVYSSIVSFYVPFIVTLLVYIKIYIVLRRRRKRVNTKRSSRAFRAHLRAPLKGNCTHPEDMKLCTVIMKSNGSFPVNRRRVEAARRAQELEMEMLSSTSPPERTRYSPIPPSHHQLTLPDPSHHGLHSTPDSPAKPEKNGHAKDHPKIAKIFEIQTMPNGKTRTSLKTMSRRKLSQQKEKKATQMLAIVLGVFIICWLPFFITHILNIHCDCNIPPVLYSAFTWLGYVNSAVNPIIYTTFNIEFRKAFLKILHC
How it was run: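 Cells were plated and grown for 24 h at 37 °C. Ro20-1724 (0.1 mM final) went in first, then compound for 10 min. NKH477 (200 nM) with quinpirole (12 nM) followed for 30 min at RT, then HTRF detection reagents for 1 h.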

[16] = biological target: Muscarinic acetylcholine receptor M1 (Homo sapiens) (UniProt P11229); assay: Cholinergic receptor muscarinic 1 (CHRM1) small molecule agonists, cell-based qHTS assay (AID 1963589); further: nearly all actives have a fitted effect of over 35% in size
How it was run: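 Human M1 in stable CHO line; 18 h plating, 1 h dye load 37 C; cpd added (agonist mode); Ca2+ fluorescence kinetic read, 1 s intervals; 15 conc, 3 runs.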

[17] = cAMP Responsive Elements (CRE) small molecule antagonists, cell-based qHTS assay (AID 1963591; active means well fitted inhibition curve with a large enough effect in the signal ratio in the repeat runs, not every such curve was filed as active; the % refers to the signal ratio)
How it was run: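 Beta-lactamase reporter read by FRET substrate (LiveBLAzer B/G) after 2 h at room temperature. CRE-bla HEK293T cells had received compound plus 0.25 uM (final) NKH477 for 3 h at 37 °C.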

[18] = biological target: D(2) dopamine receptor (Homo sapiens) (UniProt P14416); assay: Dopamine D2 receptor (DRD2) small molecule agonists, cell-based qHTS assay (AID 1963594); further: nearly all actives have a fitted effect of over 35% in size
How it was run: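 HEK293 cells stably expressing human DRD2, pre-treated with PDE inhibitor Ro20-1724 (0.1 mM final) and compound 10 min at room temperature, then stimulated with NKH477 (200nM […]) for 30 min. cAMP read by HTRF (665/620 nm).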

[19] = p53 small molecule agonists, cell-based qHTS assay (AID 1963582; active means well fitted activation curve with a large enough effect in the signal ratio in the repeat runs, not every such curve was filed as active; the % refers to the signal ratio)
How it was run: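 Reporter line: p53RE-bla. Pre-incubation 5 h, 37 C, 5% CO2; compound (DMSO, pin tool) 16 h, 37 C; B/G FRET substrate 2 h RT; fluorescence intensity read.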

[20] = p53 small molecule agonists, cell-based qHTS assay with human liver microsomes: qHTS cell viability counter screen (AID 1963579); further: nearly all actives have a fitted effect of over 45% in size
How it was run: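 Luminescent CellTiter-Glo read-out, 30 min at room temperature, gauged cytotoxicity in p53RE-bla cells exposed 16 h at 37 C to DMSO-dissolved compounds with metabolic activation by human liver microsomes and NADPH, each 0.5 mg/mL final.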

| SMILES | Potency [1] | Potency [2] | Potency [3] | Potency [4] | Potency [5] | Potency [6] | Potency [7] | Potency [8] | Potency [9] | Potency [10] | Potency [11] | Potency [12] | Potency [13] | Potency [14] | Potency [15] | Potency [16] | Potency [17] | Potency [18] | Potency [19] | Potency [20] |
| --- | --- | --- | --- | --- | --- | --- | --- | --- | --- | --- | --- | --- | --- | --- | --- | --- | --- | --- | --- | --- |
| CCCCC/C=C\C/C=C\CCCCCCCC(=O)OC | inactive | 27 µM (active) and 68.6 µM (active) | inactive | inactive | inactive | inactive | inactive | inactive | inactive | inactive | inactive | inactive | inactive | inactive | inactive |  |  |  |  |  |
| NC(N)=NC(N)=NCCc1ccccc1 | inactive | inactive | inactive | inactive | inactive | inactive |  |  | inactive | inactive | inactive | inactive | inactive | inactive | inactive | inactive | inactive |  |  |  |
| OC[C@H]1O[C@H](O[C@]2(CCl)O[C@H](CCl)[C@@H](O)[C@@H]2O)[C@H](O)[C@@H](O)[C@H]1Cl | inactive | inactive | inactive | inactive | inactive | inactive | inactive | inactive | inactive | inactive | inactive | inactive | inactive | inactive | inactive | inactive | inactive | inactive |  |  |
| C=CCNCC=C | inactive | inactive | inactive | inactive | inactive | inactive | inactive | inactive | inactive | inactive | inactive | inactive | inactive | inactive | inactive | inactive | inactive | inactive | inactive |  |
| Cc1cc(C(C)(C)C)c(O)c(C(C)(C)C)c1 | inactive | 24.4 µM (active) and 48.6 µM (active) | inactive | inactive | inactive | inactive | inactive | inactive | inactive | inactive | inactive | inactive | inactive | inactive | inactive | inactive | inactive | inactive | inactive |  |
| ClC1=C(Cl)C(Cl)(Cl)C(Cl)=C1Cl | inactive | inactive and 61.1 µM (active) | inactive | inactive | inactive | inactive | inactive | inactive | inactive | inactive | inactive | inactive | inactive | inactive | inactive | inactive | inactive | inactive | inactive | inactive |
| CC1(C)O[C@@H]2C[C@H]3[C@@H]4CCC5=CC(=O)C=C[C@]5(C)[C@@]4(F)[C@@H](O)C[C@]3(C)[C@]2(C(=O)CO)O1 | inactive | inactive | inactive | inactive | inactive | inactive | inactive | inactive |  |  |  | inactive | inactive |  | inactive |  | inactive | inactive | inactive |  |
| CCNc1ccccc1 | inactive | inactive | inactive | inactive | inactive | inactive | inactive | inactive | inactive | inactive | inactive | inactive | inactive |  | inactive | inactive | inactive | inactive | inactive |  |
